The target in assay [1] is Sphingosine kinase 1 (Homo sapiens) (UniProt Q9NYA1). Conditions: at 1 µM.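 Note: mean SPHK1 inhibition value reported from the GSK PKIS kinase panel screen.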
The target in assay [2] is T1, Sphingosine kinase 2 (Homo sapiens) (UniProt Q9NRA0).
T1 sequence (whole entry): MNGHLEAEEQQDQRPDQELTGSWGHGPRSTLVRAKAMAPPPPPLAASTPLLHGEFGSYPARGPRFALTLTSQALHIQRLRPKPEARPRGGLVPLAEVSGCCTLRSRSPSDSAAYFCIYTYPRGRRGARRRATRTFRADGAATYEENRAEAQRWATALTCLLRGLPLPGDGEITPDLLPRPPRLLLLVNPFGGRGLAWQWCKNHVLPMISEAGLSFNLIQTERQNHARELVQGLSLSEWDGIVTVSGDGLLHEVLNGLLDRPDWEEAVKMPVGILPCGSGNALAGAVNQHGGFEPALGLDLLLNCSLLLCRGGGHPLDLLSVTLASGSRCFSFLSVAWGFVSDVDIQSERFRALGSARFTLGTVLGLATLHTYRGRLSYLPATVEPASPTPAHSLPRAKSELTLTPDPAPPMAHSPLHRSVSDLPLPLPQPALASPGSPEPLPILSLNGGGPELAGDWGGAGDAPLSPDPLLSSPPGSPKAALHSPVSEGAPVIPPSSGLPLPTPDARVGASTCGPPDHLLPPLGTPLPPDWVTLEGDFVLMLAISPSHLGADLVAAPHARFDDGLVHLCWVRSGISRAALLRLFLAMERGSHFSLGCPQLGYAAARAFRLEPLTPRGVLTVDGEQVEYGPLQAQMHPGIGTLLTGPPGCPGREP
Conditions: at 0.1 µM.

Assay [3] concerns the target T1, Sphingosine kinase 2 (Homo sapiens). Conditions: at 1 µM.
The target of assay [4] is Casein kinase II subunit alpha (Homo sapiens) (UniProt P68400). Conditions: at 0.1 µM.
Casein kinase II subunit alpha (Homo sapiens), sequence (P68400 whole entry, looked up): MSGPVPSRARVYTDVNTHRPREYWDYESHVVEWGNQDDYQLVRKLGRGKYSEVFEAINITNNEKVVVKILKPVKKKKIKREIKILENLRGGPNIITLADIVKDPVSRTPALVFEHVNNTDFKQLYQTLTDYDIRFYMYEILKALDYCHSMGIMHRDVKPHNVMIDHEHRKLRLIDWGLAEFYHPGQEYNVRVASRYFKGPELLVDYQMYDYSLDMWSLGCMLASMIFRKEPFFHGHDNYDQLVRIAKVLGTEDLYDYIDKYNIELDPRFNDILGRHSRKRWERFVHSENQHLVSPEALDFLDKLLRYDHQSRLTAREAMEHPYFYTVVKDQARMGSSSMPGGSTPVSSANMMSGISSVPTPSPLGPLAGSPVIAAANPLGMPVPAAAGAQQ
Assay [5] has the same target. Conditions: at 1 µM.
The target of assay [6] is T2, Inhibitor of nuclear factor kappa-B kinase subunit alpha (Homo sapiens) (UniProt O15111).
T2 sequence (whole entry): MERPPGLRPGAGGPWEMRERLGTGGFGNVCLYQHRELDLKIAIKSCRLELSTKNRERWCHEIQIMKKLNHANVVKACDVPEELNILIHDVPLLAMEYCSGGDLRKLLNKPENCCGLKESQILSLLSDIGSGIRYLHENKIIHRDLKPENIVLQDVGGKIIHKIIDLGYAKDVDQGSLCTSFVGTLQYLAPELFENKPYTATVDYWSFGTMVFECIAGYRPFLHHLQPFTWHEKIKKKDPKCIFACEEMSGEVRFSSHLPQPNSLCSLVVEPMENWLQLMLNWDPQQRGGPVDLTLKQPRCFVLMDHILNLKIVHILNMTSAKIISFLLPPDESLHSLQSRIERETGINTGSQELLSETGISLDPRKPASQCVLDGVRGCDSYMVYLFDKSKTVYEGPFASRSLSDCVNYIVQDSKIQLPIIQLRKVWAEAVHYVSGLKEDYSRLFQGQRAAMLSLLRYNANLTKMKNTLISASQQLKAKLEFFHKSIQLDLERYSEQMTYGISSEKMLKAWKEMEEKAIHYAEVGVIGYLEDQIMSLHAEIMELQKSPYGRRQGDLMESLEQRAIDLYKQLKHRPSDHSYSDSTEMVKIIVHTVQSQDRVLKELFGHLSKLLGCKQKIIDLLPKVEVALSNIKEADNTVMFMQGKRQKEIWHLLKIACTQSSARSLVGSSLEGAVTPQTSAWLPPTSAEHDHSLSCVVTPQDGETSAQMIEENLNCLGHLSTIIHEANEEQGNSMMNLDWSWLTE
The note with it: at 0.1 µM.

Assay [7] deals with T2, Inhibitor of nuclear factor kappa-B kinase subunit alpha (Homo sapiens). Conditions: at 1 µM.
The target of assay [8] is T3, Inhibitor of nuclear factor kappa-B kinase subunit beta (Homo sapiens) (UniProt O14920).
T3 sequence (whole entry): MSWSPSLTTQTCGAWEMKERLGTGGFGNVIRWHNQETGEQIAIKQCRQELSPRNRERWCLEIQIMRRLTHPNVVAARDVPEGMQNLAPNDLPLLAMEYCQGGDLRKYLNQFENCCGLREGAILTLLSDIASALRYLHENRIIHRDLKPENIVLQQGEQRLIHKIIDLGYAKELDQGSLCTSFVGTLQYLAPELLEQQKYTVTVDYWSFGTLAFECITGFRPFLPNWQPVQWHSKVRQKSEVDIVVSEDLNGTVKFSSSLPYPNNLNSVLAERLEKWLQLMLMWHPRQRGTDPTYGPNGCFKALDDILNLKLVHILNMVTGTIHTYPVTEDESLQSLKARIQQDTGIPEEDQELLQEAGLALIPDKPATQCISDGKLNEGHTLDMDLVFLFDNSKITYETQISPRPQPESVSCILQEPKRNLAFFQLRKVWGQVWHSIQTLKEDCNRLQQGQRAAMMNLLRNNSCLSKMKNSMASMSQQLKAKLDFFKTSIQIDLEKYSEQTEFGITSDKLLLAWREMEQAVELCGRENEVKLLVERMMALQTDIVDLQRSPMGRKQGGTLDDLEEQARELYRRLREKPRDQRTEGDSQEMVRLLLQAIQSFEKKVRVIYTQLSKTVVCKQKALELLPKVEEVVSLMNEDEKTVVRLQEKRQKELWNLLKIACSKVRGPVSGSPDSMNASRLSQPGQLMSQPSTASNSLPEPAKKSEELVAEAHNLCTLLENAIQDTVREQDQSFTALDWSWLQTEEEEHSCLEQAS
Conditions: at 0.1 µM.

Assay [9] concerns the target T3, Inhibitor of nuclear factor kappa-B kinase subunit beta (Homo sapiens). The note with it: at 1 µM.
Assay [10] concerns the target T4, Inhibitor of nuclear factor kappa-B kinase subunit epsilon (Homo sapiens) (UniProt Q14164).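 Note: mean inhibition of IKKε reported, from the GSK PKIS dataset.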
T4 sequence (whole entry): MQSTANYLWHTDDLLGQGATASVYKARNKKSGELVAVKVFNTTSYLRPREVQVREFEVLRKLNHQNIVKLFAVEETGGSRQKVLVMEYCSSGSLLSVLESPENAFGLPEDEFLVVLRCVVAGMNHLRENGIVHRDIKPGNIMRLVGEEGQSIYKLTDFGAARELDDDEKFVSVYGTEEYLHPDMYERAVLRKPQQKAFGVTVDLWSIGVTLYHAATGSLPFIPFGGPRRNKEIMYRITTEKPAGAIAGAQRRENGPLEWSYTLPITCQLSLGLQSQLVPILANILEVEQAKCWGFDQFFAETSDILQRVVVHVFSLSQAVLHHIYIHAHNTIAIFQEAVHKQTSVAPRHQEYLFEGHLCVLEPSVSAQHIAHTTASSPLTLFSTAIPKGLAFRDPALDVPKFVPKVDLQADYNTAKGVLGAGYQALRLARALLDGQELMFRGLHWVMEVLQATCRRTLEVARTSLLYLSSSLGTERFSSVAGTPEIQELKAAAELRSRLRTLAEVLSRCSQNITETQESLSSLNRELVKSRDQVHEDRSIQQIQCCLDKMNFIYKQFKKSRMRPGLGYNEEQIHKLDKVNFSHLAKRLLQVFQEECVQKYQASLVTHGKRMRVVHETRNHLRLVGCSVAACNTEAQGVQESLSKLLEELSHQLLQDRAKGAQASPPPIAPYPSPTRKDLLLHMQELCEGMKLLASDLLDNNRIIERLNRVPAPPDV
The note with it: at 0.1 µM.

Sphingosine kinase 1 (Homo sapiens), sequence (Q9NYA1 whole entry): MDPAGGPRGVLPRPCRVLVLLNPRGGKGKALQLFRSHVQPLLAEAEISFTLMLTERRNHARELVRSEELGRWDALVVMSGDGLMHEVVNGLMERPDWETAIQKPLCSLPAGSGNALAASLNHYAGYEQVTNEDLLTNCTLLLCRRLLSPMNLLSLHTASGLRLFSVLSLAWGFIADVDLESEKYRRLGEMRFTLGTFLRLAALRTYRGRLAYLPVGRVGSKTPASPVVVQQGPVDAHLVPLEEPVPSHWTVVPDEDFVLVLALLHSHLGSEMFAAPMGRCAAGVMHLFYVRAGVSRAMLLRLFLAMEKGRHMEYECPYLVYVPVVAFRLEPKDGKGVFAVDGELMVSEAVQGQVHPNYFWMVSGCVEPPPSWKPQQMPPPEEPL

Take `COc1ccc(-c2coc3ncnc(N)c23)cc1`: the inhibition in assay [1] was 2.86%; in [2] it was 1.04%; in assay [3], -0.88%; in assay [4], 4.06%; in assay [5] it was -2.3%; in assay [6], 4.01%. Also, the inhibition was -4.53% in assay [7], 10.3% in assay [8], 9.84% in assay [9] and 5.67% in assay [10].

As for `NS(=O)(=O)c1ccc(N/N=C2\C(=O)Nc3ccc(C(=O)NCCc4c[nH]cn4)cc32)cc1`, the inhibition in assay [1] is -1.01%; in assay [2] it was 1.57%; in assay [3], 0.18%; in [4] it was 6.03%; in assay [5] it was 18.6%; in assay [6], 10.2%. In addition, the inhibition in assay [7] turned out to be 13%; in assay [8], 4.11%; in assay [9] it was 3.92%; in assay [10] it was 7.82%.

For the compound `CNC(=O)c1cncc(/C=C/c2c(Cl)cccc2Cl)c1`, the inhibition was -1.49% in assay [1]; 0.89% in [2]; -2.09% in [3]; 16.9% in [4]; 14.9% in assay [5]; 1.91% in assay [6]. Moreover, the inhibition in [7] worked out at 0.72%; in assay [8] it was 7.67%; in [9], 11.4%; in assay [10], 5.94%.

Turning to `CCn1c(-c2nonc2N)nc2c(C#CC(C)(C)O)nc(CN3CCCC3)cc21`, the inhibition in [1] was 0.08%; in assay [2] it was 2.01%; in [3] it was 1.13%; in assay [4], -0.41%; in assay [5] it was 0.78%; in assay [6] it was -1.06%. Also, the inhibition is 0.78% in assay [7], -1.14% in assay [8], -3.01% in [9] and 5.75% in assay [10].

Regarding `NS(=O)(=O)c1cccc(-c2ccc3c(NC(=O)C4CC4)n[nH]c3c2)c1`, the inhibition in assay [1] was 2.86%; in assay [2], 0.74%; in [3], -0.18%; in assay [4] it was 0.11%; in [5], -0.44%; in [6], 11.4%. The inhibition in assay [7] is 5.2%; in [8], -0.49%; in [9] it was -1.55%; in assay [10], -4.07%.

For the compound `CC1=C(C(=O)Nc2ccc3[nH]ncc3c2)C(c2ccc(F)cc2)NC(=O)N1` (stereo not given), the inhibition in [1] was -2.09%; in assay [2], -0.06%; in assay [3] it was -0.16%; in [4], 1.87%; in [5] it was 0.86%; in assay [6], 0.45%. Besides, the inhibition in assay [7] was found to be 7.79%; in [8], 1.68%; in assay [9], 1.73%; in [10], 1.7%.

On to `COc1cc2c(cc1Nc1nc(N3CCc4ccccc43)c3cc[nH]c3n1)N(C(=O)CN(C)C)CC2`, for which the inhibition is -1.12% in [1]; -0.36% in assay [2]; 0.81% in assay [3]; 0.13% in assay [4]; -9.3% in assay [5]; 2.9% in assay [6]. The inhibition is 0.37% in assay [7], 4.25% in assay [8], -1.42% in assay [9] and 0.88% in [10].

As for `Nc1nc(-c2ccc3c(c2)C(=Cc2cc(Br)c(O)c(Br)c2)C(=O)N3)cs1`, the inhibition in [1] was -0.49%; in assay [2] it was -0.01%; in assay [3] it was 0.02%; in assay [4], 2.7%; in [5] it was 24.1%; in [6], 9.67%. The inhibition was 2.3% in assay [7], 0.26% in assay [8], 0.06% in assay [9] and -3% in assay [10].

The values above are taken from ChEMBL document CHEMBL1961873, “Compounds: GSK PKIS; Assays: Nanosyn kinase panel” (2012).
